# Calls of active or inactive are those of the source. How the source made its calls: active means hit-call score of the fitted dose curve at least 0.9, where 1 is the maximum; inactive means score below 0.9.
# Tests used:
# [1] = read-out: Vascular endothelial growth factor receptor 2 (Homo sapiens) (UniProt P35968); experiment: BSK_4H_VEGFRII: BioMAP Diversity Plus: 4H Assay for Vascular endothelial growth factor receptor 2 (VEGFR2) Biomarker Activity (AID 2283031); details: primary human endothelial cells (HUVEC); actives raise or lower the signal
# In short: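 Primary human umbilical vein endothelial cells in the BioMAP 4H system were dosed with test chemical, and 24 h later VEGFRII was measured by ELISA. Activity was fitted bidirectionally against DMSO as negative control and baseline.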
# [2] = read-out: Human Leukocyte Antigen - DR isotype (HLADR), HLA-DRA (gene 3122); experiment: BSK_BE3C_HLADR: BioMAP Diversity Plus: BE3C Assay for Human Leukocyte Antigen - DR isotype (HLADR) Biomarker Activity (AID 2283032); details: primary human bronchial epithelial cells; actives raise or lower the signal
# In short: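 Signal came from an ELISA for HLA-DR in human bronchial epithelial primary cells harvested 24 h after treatment; gain- and loss-of-signal fitting used DMSO controls as reference.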
# [3] = read-out: Vascular cell adhesion molecule 1 (VCAM1), VCAM1 (gene 7412); experiment: BSK_4H_VCAM1: BioMAP Diversity Plus: 4H Assay for Vascular cell adhesion molecule 1 (VCAM1) Biomarker Activity (AID 2283033); details: primary human endothelial cells (HUVEC); actives raise or lower the signal;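 on outcome: cell-surface VCAM-1 protein measured by ELISA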
# In short: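 Endpoint derived from bidirectional fitting against DMSO controls of VCAM-1 ELISA signal in umbilical vein endothelial cells sampled at 24 h following treatment.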
# [4] = read-out: Interferon-gamma inducible Protein 10 (IP10), CXCL10 (gene 3627); experiment: BSK_BE3C_IP10: BioMAP Diversity Plus: BE3C Assay for Interferon-gamma inducible Protein 10 (IP10) Biomarker Activity (AID 2283034); details: primary human bronchial epithelial cells; actives raise or lower the signal
# In short: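 Using primary human bronchial epithelial cultures, the assay captures IP-10 by ELISA one day (24 h) after exposure. Parallel SRB staining of total protein flags overt cytotoxicity. Fits run bidirectionally relative to DMSO.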
# [5] = read-out: Monokine induced gamma interferon (MIG), CXCL9 (gene 4283); experiment: BSK_BE3C_MIG: BioMAP Diversity Plus: BE3C Assay for Monokine induced gamma interferon (MIG) Biomarker Activity (AID 2283035); details: primary human bronchial epithelial cells; actives raise or lower the signal;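 on outcome: MIG protein measured by ELISA in BE3C cultures after 24 h of dosing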
# In short: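 MIG level was determined by ELISA after 24 h chemical treatment of primary human bronchial epithelial cells. Values were fitted bidirectionally with DMSO as the negative control and activity baseline.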
# [6] = read-out: Transforming growth factor beta 1 (TGFb1), TGFB1 (gene 7040); experiment: BSK_BE3C_TGFb1: BioMAP Diversity Plus: BE3C Assay for Transforming growth factor beta 1 (TGFb1) Biomarker Activity (AID 2283036;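 on outcome: TGF-b1 protein level measured by ELISA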); details: primary human bronchial epithelial cells; actives raise or lower the signal
# In short: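 In this human primary bronchial epithelial system, an ELISA quantified TGF-b1 one day after dosing. Endpoint changes in either direction were fitted relative to DMSO.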
# [7] = read-out: Plasminogen activator inhibitor-1 (PAI1), SERPINE1 (gene 5054); experiment: BSK_BE3C_PAI1: BioMAP Diversity Plus: BE3C Assay for Plasminogen activator inhibitor-1 (PAI1) Biomarker Activity (AID 2283037); details: primary human bronchial epithelial cells; actives raise or lower the signal
# In short: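 PAI-1 biomarker levels in treated human bronchial epithelial cells are determined by ELISA at 24 h. Both increases and decreases relative to DMSO are fitted.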
# [8] = read-out: urokinase plasminogen activator (uPA), PLAU (gene 5328); experiment: BSK_BE3C_uPA: BioMAP Diversity Plus: BE3C Assay for urokinase plasminogen activator (uPA) Biomarker Activity (AID 2283038); details: primary human bronchial epithelial cells; actives raise or lower the signal;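 on outcome: uPA protein level quantified by ELISA in cell cultures; uPA read one day after compound addition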
# In short: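 Human primary bronchial epithelial cells were exposed to chemical for 24 h, then uPA levels were measured by ELISA. Responses were fitted bidirectionally against DMSO as negative control and baseline. Parallel SRB staining of total protein gauged overt cytotoxicity.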
# [9] = read-out: Urokinase-type plasminogen activator receptor (uPAR), PLAUR (gene 5329); experiment: BSK_BE3C_uPAR: BioMAP Diversity Plus: BE3C Assay for Urokinase-type plasminogen activator receptor (uPAR) Biomarker Activity (AID 2283039); details: primary human bronchial epithelial cells; actives raise or lower the signal;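 on outcome: cells exposed to compound for one day before measurement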
# In short: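 A uPAR ELISA serves as the readout, taken 24 h after treating primary human bronchial epithelial cells. Responses in either direction are fitted against DMSO, which defines baseline activity.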
# [10] = read-out: Interleukin-6 (IL6), IL6 (gene 3569); experiment: BSK_CASM3C_IL6: BioMAP Diversity Plus: CASM3C Assay for Interleukin-6 (IL6) Biomarker Activity for (AID 2283040); details: primary human coronary artery smooth muscle cells; actives raise or lower the signal
# [11] = read-out: Tissue plasminogen activator (tPA), PLAT (gene 5327); experiment: BSK_BE3C_tPA: BioMAP Diversity Plus: BE3C Assay for Tissue plasminogen activator (tPA) Biomarker Activity (AID 2283041); details: primary human bronchial epithelial cells; actives raise or lower the signal;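 on outcome: tPA level quantified by ELISA one day after compound addition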
# In short: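 Bidirectional curve fitting relative to DMSO defined activity, with tPA detected by ELISA in chemically treated human bronchial epithelial primary cells at 24 hours.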
# [12] = read-out: Interleukin-8 (IL8), CXCL8 (gene 3576); experiment: BSK_CASM3C_IL8: BioMAP Diversity Plus: CASM3C Assay for Interleukin-8 (IL8) Biomarker Activity (AID 2283042); details: primary human coronary artery smooth muscle cells; actives raise or lower the signal;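 further: IL-8 protein level quantified by ELISA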
# [13] = read-out: Human Leukocyte Antigen - DR isotype (HLADR), HLA-DRA (gene 3122); experiment: BSK_CASM3C_HLADR: BioMAP Diversity Plus: CASM3C Assay for Human Leukocyte Antigen - DR isotype (HLADR) Biomarker Activity (AID 2283043); details: primary human coronary artery smooth muscle cells; actives raise or lower the signal;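 further: cell-surface HLA-DR protein level quantified by ELISA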
# [14] = read-out: Macrophage colony-stimulating factor (MCSF), CSF1 (gene 1435); experiment: BSK_CASM3C_MCSF: BioMAP Diversity Plus: CASM3C Assay for Macrophage colony-stimulating factor (MCSF) Biomarker Activity (AID 2283044); details: primary human coronary artery smooth muscle cells; actives raise or lower the signal;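 further: M-CSF protein amount quantified by ELISA after 24 h exposure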
# [15] = read-out: Low-density lipoprotein receptor (LDLR), LDLR (gene 3949); experiment: BSK_CASM3C_LDLR: BioMAP Diversity Plus: CASM3C Assay for Low-density lipoprotein receptor (LDLR) Biomarker Activity (AID 2283045); details: primary human coronary artery smooth muscle cells; actives raise or lower the signal;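 further: LDLR protein level on the cell surface quantified by ELISA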
# [16] = read-out: Monocyte Chemoattractant Protein-1 (MCP1), CCL2 (gene 6347); experiment: BSK_CASM3C_MCP1: BioMAP Diversity Plus: CASM3C Assay for Monocyte Chemoattractant Protein-1 (MCP1) Biomarker Activity (AID 2283046); details: primary human coronary artery smooth muscle cells; actives raise or lower the signal;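 further: MCP-1 level quantified by ELISA 24 h after dosing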
# [17] = BSK_CASM3C_Proliferation: Cell Proliferation Assessment in the BioMAP Diversity Plus: CASM3C Assay (AID 2283047); details: primary human coronary artery smooth muscle cells;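 further: sulforhodamine B total protein stain as relative cell number at 560 nm; sub-confluent cells exposed 48 h before staining; fitted both ways against DMSO so gain or loss of cell number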
# [18] = read-out: Monokine induced gamma interferon (MIG), CXCL9 (gene 4283); experiment: BSK_CASM3C_MIG: BioMAP Diversity Plus: CASM3C Assay for Monokine induced gamma interferon (MIG) Biomarker Activity (AID 2283048); details: primary human coronary artery smooth muscle cells; actives raise or lower the signal
# [19] = read-out: serum amyloid A (SAA), SAA1 (gene 6288); experiment: BSK_CASM3C_SAA: BioMAP Diversity Plus: CASM3C Assay for serum amyloid A (SAA) Biomarker Activity (AID 2283049); details: primary human coronary artery smooth muscle cells; actives raise or lower the signal;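 further: SAA protein level quantified by ELISA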
# [20] = BSK_CASM3C_SRB: Viability Assessment in the BioMAP Diversity Plus: CASM3C Assay (AID 2283050); details: primary human coronary artery smooth muscle cells
compound,measurement,setting,value
CCN(CC)C(=O)c1cc(S(=O)(=O)Cc2ccccc2)c(N2CCC(c3ccccc3)CC2)cc1N(CC)CCN(C)C,outcome,[1],inactive
same,AC50,[2],8.48 µM (active)
same,AC50,[3],18.3 µM (active)
same,AC50,[4],10.9 µM (active)
same,AC50,[5],12.6 µM (active)
same,AC50,[6],9.99 µM (active)
same,AC50,[7],7.91 µM (active)
same,AC50,[8],10.3 µM (active)
same,AC50,[9],10.4 µM (active)
same,AC50,[10],0.7 µM (active)
same,AC50,[11],6.65 µM (active)
same,AC50,[12],24.8 µM (active)
same,AC50,[13],5.38 µM (active)
same,outcome,[14],inactive
same,AC50,[15],0.138 µM (active)
same,outcome,[16],inactive
same,AC50,[17],7.05 µM (active)
same,outcome,[18],inactive
same,outcome,[19],inactive
same,AC50,[20],27.1 µM (active)
CCCCOC(=O)CC(CC(=O)OCCCC)(OC(C)=O)C(=O)OCCCC,outcome,[1],inactive
same,AC50,[2],20 µM (active)
same,outcome,[3],inactive
same,outcome,[4],inactive
same,outcome,[5],inactive
same,outcome,[6],inactive
same,outcome,[7],inactive
same,outcome,[8],inactive
same,outcome,[9],inactive
same,outcome,[10],inactive
same,outcome,[11],inactive
same,outcome,[12],inactive
same,outcome,[13],inactive
same,outcome,[14],inactive
same,outcome,[15],inactive
same,outcome,[16],inactive
same,outcome,[17],inactive
same,outcome,[18],inactive
same,AC50,[19],20 µM (active)
same,outcome,[20],inactive
COCC(C)OCC(C)OCC(C)O (configuration not stated),outcome,[1],inactive
same,outcome,[2],inactive
same,outcome,[3],inactive
same,outcome,[4],inactive
same,outcome,[5],inactive
same,outcome,[6],inactive
same,outcome,[7],inactive
same,outcome,[9],inactive
same,outcome,[10],inactive
same,outcome,[11],inactive
same,outcome,[12],inactive
same,outcome,[13],inactive
same,outcome,[14],inactive
same,outcome,[15],inactive
same,outcome,[16],inactive
same,outcome,[17],inactive
same,outcome,[18],inactive
same,outcome,[19],inactive
same,outcome,[20],inactive
O=C1c2ccccc2C(=O)N1CCc1noc(-c2ccc(CN3CCCCCC3)s2)n1,outcome,[1],inactive
same,outcome,[3],inactive
same,outcome,[4],inactive
same,outcome,[5],inactive
same,outcome,[6],inactive
same,outcome,[7],inactive
same,outcome,[8],inactive
same,outcome,[9],inactive
same,outcome,[10],inactive
same,outcome,[11],inactive
same,outcome,[12],inactive
same,outcome,[13],inactive
same,outcome,[14],inactive
same,AC50,[15],27.1 µM (active)
same,outcome,[16],inactive
same,outcome,[17],inactive
same,outcome,[18],inactive
same,outcome,[19],inactive
same,outcome,[20],inactive
NC(=O)c1nc(-c2cccc(-c3cc(F)ccc3OCC(F)(F)C(F)(F)F)c2)n[nH]1,outcome,[1],inactive
same,AC50,[3],38.2 µM (active)
same,AC50,[4],35.9 µM (active)
same,AC50,[5],37.5 µM (active)
same,AC50,[6],33 µM (active)
same,AC50,[7],35.1 µM (active)
same,AC50,[8],37.7 µM (active)
same,AC50,[9],35.3 µM (active)
same,outcome,[10],inactive
same,AC50,[11],27.5 µM (active)
same,outcome,[12],inactive
same,AC50,[13],28.7 µM (active)
same,outcome,[14],inactive
same,outcome,[15],inactive
same,outcome,[16],inactive
same,AC50,[17],31.4 µM (active)
same,outcome,[18],inactive
same,outcome,[19],inactive
same,outcome,[20],inactive

# Source: PubChem BioAssay (EPA / NIEHS)
